Our source for the growth values is PubChem BioAssay (NCI).

Assay in all cases: NCI-60 one-dose screen, 48 h (100 = growth as untreated, 0 = no growth, -100 = all killed)
The subject of one assay is SK-MEL-2 melanoma. The note with it: 10 µM unless noted.
In the next assay the test system is EKVX NSCLC. The note with it: 10 µM unless noted.
Another assay deals with SN12C renal. As to conditions: 10 µM unless noted.
The next assay concerns UO-31 renal. As to conditions: 10 µM unless noted.
The test system of the next assay is TK-10 renal. As to conditions: 10 µM unless noted.
The next assay concerns ACHN renal. The note with it: 10 µM unless noted.
The subject of another assay is CAKI-1 renal. The note with it: 10 µM unless noted.
The subject of a further assay is A498 renal. As to conditions: 10 µM.
The test system of the next assay is HL-60(TB) leukemia. The note with it: 10 µM unless noted.
In the next assay the test system is CCRF-CEM leukemia. As to conditions: 10 µM unless noted.
The next assay has as its system MOLT-4 leukemia. As to conditions: 10 µM unless noted.
Another assay deals with SR leukemia. The note with it: 10 µM unless noted.
The next assay relates to RPMI-8226 leukemia. As to conditions: 10 µM unless noted.
A further assay deals with OVCAR-8 ovarian. As to conditions: 10 µM unless noted.
The subject of a further assay is OVCAR-5 ovarian. The note with it: 10 µM unless noted.
For another assay, the system named is OVCAR-4 ovarian. The note with it: 10 µM unless noted.
The next assay concerns SK-OV-3 ovarian. The note with it: 10 µM unless noted.
The subject of the next assay is OVCAR-3 ovarian. The note with it: 10 µM unless noted.
Another assay relates to HS 578T breast. The note with it: 10 µM unless noted.
The test system of another assay is IGROV1 ovarian. The note with it: 10 µM unless noted.

Compounds without any hit were thinned out: in the full panel of roughly 83,000, 20% have a hit.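 Results are percent growth after 48 hours of single-concentration exposure. 100 means growth as in untreated cells, lower positive values show inhibition; negative values down to -100 show cell death.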 Unmarked numbers belong to inactive results. The source made the active and inactive calls. The calls were made as follows: active = growth percent below 10; inactive = the rest.

`O=C([O][Hg][CH2]C1COCC([CH2][Hg][O]C(=O)c2ccccc2)O1)c1ccccc1` (stereo unspecified): the growth with SK-MEL-2 melanoma was 105%; in the assay with EKVX NSCLC it was 103%; in the assay with SN12C renal, 56.8%; with UO-31 renal, -12.1% (active); in the assay on TK-10 renal, 38.1%; in the assay with ACHN renal, 70.6%. The growth with CAKI-1 renal was 57.2%; in the assay on A498 renal it was 114%; in the assay on HL-60(TB) leukemia, 23.1%; in the assay with CCRF-CEM leukemia, -10.3% (active); with MOLT-4 leukemia, -2.46% (active); with SR leukemia, 46.8%. Further, the growth with RPMI-8226 leukemia was 71.8%; in the assay on OVCAR-8 ovarian it was 94%; in the assay on OVCAR-5 ovarian, 134%; with OVCAR-4 ovarian, 90.1%; in the assay with SK-OV-3 ovarian it was 118%; in the assay on OVCAR-3 ovarian, -94% (active). The growth with HS 578T breast was 89.1%.
On to `O=c1[nH]cc(N(CCCl)CCCl)c(=O)[nH]1`, for which the growth in the assay with SK-MEL-2 melanoma was 102%; in the assay on EKVX NSCLC, 101%; in the assay on SN12C renal it was 59.3%; with UO-31 renal it was 42.9%; in the assay with TK-10 renal, 86.8%; with ACHN renal it was 15.5%. The growth with CAKI-1 renal was 12.8%; with A498 renal, 101%; in the assay on HL-60(TB) leukemia it was -9.89% (active); in the assay on CCRF-CEM leukemia it was 31%; with MOLT-4 leukemia, 15.3%; in the assay with SR leukemia it was 10.4%. Moreover, the growth with RPMI-8226 leukemia was 77.8%; in the assay on OVCAR-5 ovarian, 70.1%; in the assay on OVCAR-4 ovarian it was 105%; in the assay with SK-OV-3 ovarian it was 93.3%; in the assay with IGROV1 ovarian, 50.2%; with OVCAR-3 ovarian it was 98.5%. Moreover, the growth in the assay with HS 578T breast was 87.8%.
With `Oc1c(CCl)cc(Cl)cc1CCl`, the growth was 105% with SK-MEL-2 melanoma; 104% in the assay on EKVX NSCLC; 122% in the assay with SN12C renal; 86.4% with UO-31 renal; 106% in the assay with TK-10 renal; 106% in the assay on ACHN renal. The growth in the assay with CAKI-1 renal is 104%; in the assay with A498 renal, 119%; in the assay with HL-60(TB) leukemia, 103%; with CCRF-CEM leukemia it was 108%; in the assay with MOLT-4 leukemia it was 98.4%; with SR leukemia, 101%. Also, the growth was 106% with RPMI-8226 leukemia; 112% with OVCAR-8 ovarian; 102% in the assay on OVCAR-5 ovarian; 107% in the assay on SK-OV-3 ovarian; 115% in the assay with OVCAR-3 ovarian; 104% in the assay with HS 578T breast.
For `COc1ccc2nc(NC(=O)COc3cc(/C=C\c4cc(OC)c(OC)c(OC)c4)ccc3OC)sc2c1`, the growth in the assay with SK-MEL-2 melanoma was 16.7%; in the assay with EKVX NSCLC, 44.7%; in the assay on SN12C renal it was 45.3%; in the assay on UO-31 renal, 14.7%; in the assay with TK-10 renal, 23.6%; in the assay with ACHN renal it was 42.8%. In addition, the growth in the assay with CAKI-1 renal was 6.25% (active); in the assay with A498 renal, -5.19% (active); with HL-60(TB) leukemia, 25%; in the assay on CCRF-CEM leukemia, 22.6%; in the assay on MOLT-4 leukemia, 12.9%; in the assay with SR leukemia, 28%. Moreover, the growth in the assay on RPMI-8226 leukemia is 20.9%; in the assay with OVCAR-8 ovarian, 24%; in the assay on OVCAR-5 ovarian, 71.6%; in the assay on OVCAR-4 ovarian, 49%; in the assay on SK-OV-3 ovarian, 8.6% (active); in the assay on OVCAR-3 ovarian it was -39% (active). Further, in the assay with HS 578T breast, the growth is -5.92% (active).
`CCCCCCCC(=O)OCC(=O)[C@]1(O)Cc2c(O)c3c(c(O)c2[C@@H](OC2CC(N)C(O)C(C)O2)C1)C(=O)c1c(OC)cccc1C3=O` (stereo partly specified): the growth is -48.3% (active) in the assay with SK-MEL-2 melanoma; -57.9% (active) in the assay on EKVX NSCLC; -69.4% (active) with SN12C renal; -83.2% (active) in the assay with UO-31 renal; -44.5% (active) in the assay with TK-10 renal; -82.9% (active) in the assay on ACHN renal. Further, the growth in the assay on CAKI-1 renal is -47.9% (active); in the assay on A498 renal it was -87.6% (active); in the assay with HL-60(TB) leukemia, -92.4% (active); in the assay on CCRF-CEM leukemia, -90.3% (active); in the assay on MOLT-4 leukemia it was -93.1% (active); in the assay with SR leukemia, -67.1% (active). The growth is -73.6% (active) in the assay with RPMI-8226 leukemia; -95% (active) in the assay with OVCAR-8 ovarian; -73.9% (active) in the assay with OVCAR-5 ovarian; -72.1% (active) in the assay with OVCAR-4 ovarian; -58.5% (active) in the assay on SK-OV-3 ovarian; -100% (active) in the assay with OVCAR-3 ovarian. Also, in the assay with HS 578T breast, the growth is -59.3% (active).
As for `COc1cc(NC(C)CCCNC2CN3CCC2CC3)c2ncccc2c1` (stereo unspecified), the growth is 91.7% in the assay with SK-MEL-2 melanoma; 71.2% in the assay on EKVX NSCLC; 86% in the assay with SN12C renal; 38.3% in the assay on UO-31 renal; 79.8% in the assay with TK-10 renal; 84.9% in the assay with ACHN renal. Also, the growth with CAKI-1 renal is 78.1%; in the assay on A498 renal, 57.2%; with HL-60(TB) leukemia it was 65.9%; in the assay with CCRF-CEM leukemia, 77.7%; in the assay on MOLT-4 leukemia, 74.2%; in the assay on SR leukemia it was 84.9%. Also, the growth in the assay with RPMI-8226 leukemia was 72.9%; in the assay with OVCAR-8 ovarian, 75.9%; with OVCAR-5 ovarian, 92.8%; with SK-OV-3 ovarian, 93.4%; in the assay on IGROV1 ovarian, 69.1%; in the assay on OVCAR-3 ovarian it was 11%. Moreover, the growth with HS 578T breast was 65.2%.
As for `ClCCN(CCCl)c1nc(Cl)c(C2CC(c3ccccc3)=NN2c2cc(Cl)cc(Cl)c2)s1` (stereo unspecified), the growth in the assay on SK-MEL-2 melanoma is 103%; in the assay with EKVX NSCLC, 101%; with SN12C renal, 95.2%; in the assay with UO-31 renal, 89.6%; in the assay with TK-10 renal, 109%; with ACHN renal, 96.1%. The growth is 83.4% with CAKI-1 renal; 116% in the assay with A498 renal; 105% in the assay with HL-60(TB) leukemia; 102% in the assay with CCRF-CEM leukemia; 101% in the assay with MOLT-4 leukemia; 112% in the assay with SR leukemia. Also, the growth was 108% in the assay on RPMI-8226 leukemia; 102% in the assay with OVCAR-5 ovarian; 96.9% in the assay with OVCAR-4 ovarian; 105% with SK-OV-3 ovarian; 101% with IGROV1 ovarian; 103% in the assay with OVCAR-3 ovarian. Moreover, the growth with HS 578T breast was 102%.
For the compound `Cc1c(C)c([N+](=O)[O-])c(C)c(C)c1[N+](=O)[O-]`, the growth with SK-MEL-2 melanoma was 90.8%; in the assay with EKVX NSCLC, 98.7%; in the assay on SN12C renal it was 111%; in the assay with UO-31 renal, 106%; in the assay on TK-10 renal it was 107%; with ACHN renal it was 106%. Besides, the growth in the assay on CAKI-1 renal is 91.3%; in the assay with A498 renal it was 94.3%; in the assay on HL-60(TB) leukemia it was 109%; in the assay with CCRF-CEM leukemia it was 99.1%; in the assay on MOLT-4 leukemia it was 100%; in the assay with SR leukemia, 93%. Moreover, the growth in the assay on RPMI-8226 leukemia is 106%; in the assay with OVCAR-8 ovarian, 95.7%; in the assay with OVCAR-5 ovarian it was 93.8%; with OVCAR-4 ovarian, 98.2%; with SK-OV-3 ovarian, 117%; with OVCAR-3 ovarian, 118%. The growth in the assay with HS 578T breast was 118%.
